Screens as filed in PubChem BioAssay.
Shown are actives, neighbours in structure and some others; about 8.8% of the full set was active somewhere.
HT1080 IDH1KD tx: HT-1080 IDH1 knockdown cell toxicity (counter line); HT-1080 IDH1 knockdown viability, ATP luminescence, 48 h; 360,000 tested, 2% active; Potency, µM (titrated, usually from 46.1 µM), usual class: cytotoxic; AID 686971
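Knockdown cells (IDH1KD HT-1080) received compounds 2 h after plating at 750 cells/well and were kept 48 h at 37 °C in 5% FBS RPMI. A CellTiter-Glo luminescence read gave % activity for curve fitting.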
IL1B secr inh: inhibitors of inflammasome signaling (IL-1 beta secretion); THP-1 LPS/ATP IL-1B secretion, AlphaLISA, 16 h; hits give low values; AID 743279; 360,000 tested, 4.7% active; activity change, % at 57.5 µM; in the data active = activity change below about -50%; inconclusive = mostly about -30% to -49%
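Secreted IL-1B measured by AlphaLISA bead assay after 16 h compound exposure of THP-1 cells; compounds (final up to 57.5 uM) added 1 h before LPS (250 ng/mL) and ATP (1.25 mM) stimulation; lower signal means less secretion.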
KB-V1 MDR tox: KB-V1 MDR subline cytotoxicity | KB-V1 MDR cells viability, CellTiter-Glo, 72 h | Potency, µM (top dose mostly 46.1 µM), actives largely listed as cytotoxic | 400,000 tested, 3.4% active; also: nearly all actives have a fitted effect of over 60% in size
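Readout: CellTiter-Glo luminescence, 10 min after addition. Cells: KB-V1 MDR subline, 72 h at 37 degrees C with compound. Analysis: corrected, normalized data fitted to concentration-effect curves.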
KB-3-1 cytotox: KB-3-1 parental cell cytotoxicity. 400,000 tested, 1.4% active. Potency, µM (titrated, usually from 46.1 µM), most hits filed as cytotoxic. AID 1347075. KB-3-1 viability, CellTiter-Glo ATP luminescence, 72 h; also: nearly all actives have a fitted effect of over 60% in size
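72 h, 37 °C compound treatment of KB-3-1 parental cells; CellTiter-Glo added, 10 min, luminescence read. Data corrected against DMSO-only plates and normalized before curve fitting.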
HT1080NT lethal: kills 2HG-producing HT-1080-NT fibrosarcoma cells. Potency, µM (highest dose often 46.1 µM), actives largely listed as cytotoxic. 360,000 tested, 1.6% active. HT-1080-NT fibrosarcoma viability, CellTiter-Glo ATP luminescence, 48 h;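 also: NT is the 2HG producing partner of a matched IDH1 knockdown line; nearly all actives have a fitted effect of over 55% in size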
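Read-out is CellTiter-Glo luminescence after 10 minutes at room temperature, following 48 hours' compound treatment of HT-1080-NT cells (750 cells/well, RPMI, 5% FBS, 37 degrees C).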
Numbers stand for hits; i = inactive; ? = inconclusive; nt = not tested or not shown. Unless noted, calls follow the shape of the dose curve; as a rule, active = well fitted curve in the direction sought with a large enough effect; inconclusive = small, poorly fitted or top-dose-only effect, or another doubt; inactive = no such curve, though single readings can be large; an effect the other way counts as inactive or inconclusive.

SMILES	HT1080 IDH1KD tx	IL1B secr inh	KB-V1 MDR tox	KB-3-1 cytotox	HT1080NT lethal
O=C1[C@H]2[C@@H](c3ccc(F)cc3)N3C(=O)N(c4cccc(Cl)c4)C(=O)[C@@]3(Cc3ccccc3)[C@H]2C(=O)N1C1CCCCC1	i	-50	i	i	i
Cc1cc(Sc2nnc(N)s2)c2ccccc2n1	?	-113	i	i	?
COC(=O)[C@@]1(Cc2ccc(OC)cc2)[C@H]2c3cc(C(=O)N4CCCC4)n(Cc4ccccc4)c3C[C@H]2CN1C(=O)c1ccccc1	?	-66	10µM	?	i
CC1=Nc2ccccc2/C1=C/c1ccc(N(C)C)cc1	nt	nt	i	i	nt
O=C1C(=Cc2ccccc2O)SC(=S)N1CCCN1CCOCC1	i	i	i	i	i
COc1c(Cl)c(=O)oc2ccc(Cl)cc12	i	i	i	i	i
CCOC(=O)c1sc(N(Cc2ccccc2)C(=O)CSc2ncn[nH]2)nc1C	i	-52	i	i	i
O=C1OC(/C(=C\NCc2ccccc2)[N+](=O)[O-])c2ccccc21 (stereo unspecified)	i	i	i	i	i
O=C(Nc1cccc2cccnc12)c1ccc2c(c1)OCCO2	i	i	13µM	i	i
O=C(CSc1ncccc1-c1nc2ccccc2[nH]1)Nc1ccc2c(c1)OCCO2	i	i	9.2µM	i	i
Cc1cccc(C)c1NC(=O)c1nc(S(=O)(=O)Cc2ccccc2)ncc1Cl	8.2µM	-101	?	?	16µM
COc1ccc(S(=O)(=O)N(CC(=O)NCCc2ccccc2)c2ccc(Cl)cc2)cc1	nt	nt	?	i	nt
CCOC(=O)C1CCCN(C(=O)CN2C(=O)/C(=C/c3ccc(OC)cc3)Oc3ccccc32)C1 (stereo unspecified)	i	i	16µM	i	i
CCOc1ccccc1N1CCN(C(=O)CC(C)C)CC1	i	i	23µM	i	i
CCOC(=O)c1[nH]c(C)c(C(=O)Nc2ccccc2C)c1C	2.31µM	i	i	?	5.8µM
O=C(c1ccco1)N1CCCC(c2nc3c(nnn3Cc3c(Cl)cccc3Cl)c(=O)[nH]2)C1 (stereo unspecified)	?	i	i	i	i
O=C(CSc1nncs1)Nc1nnc(-c2ccccc2)o1	i	i	i	i	i
CCN(CC(=O)Nc1ccc(C(C)=O)cc1)CC(=O)Nc1ccc2c(c1)OCCO2	i	i	i	i	i
Cc1oc2c(cc(NS(=O)(=O)c3ccc(Cl)cc3)c3ccccc32)c1C(=O)O	i	i	i	i	i
Clc1ccc2c(NNc3ccccc3Cl)ccnc2c1	i	i	i	i	i
COc1ccc(-c2cc(C(F)(F)F)nc(SCC(=O)N(C)Cc3cn(C)nc3C)n2)cc1OC	i	i	18µM	?	i
O=C(NCc1ccccn1)c1cccc(NS(=O)(=O)c2cccc(F)c2)c1	i	i	i	i	i
Cc1ccccc1C(NC(=O)C1CCN(Cc2ccc(Oc3ccccc3)cc2)CC1)c1ccsc1 (stereo unspecified)	?	?	?	?	21µM
Cc1c(NC(=O)c2ccc(N3CCC(C)CC3)c([N+](=O)[O-])c2)cccc1-c1nc2ccccc2o1	nt	nt	i	i	nt
COc1ccc(C(C(=O)Nc2ccc3c(c2)OCO3)N(C)C(=O)Cc2c[nH]c3ccccc23)cc1 (stereo unspecified)	?	-58	i	i	?
SMILES	HT1080 IDH1KD tx	IL1B secr inh	KB-V1 MDR tox	KB-3-1 cytotox	HT1080NT lethal
O=[N+]([O-])c1cc(S(=O)(=O)Nc2ccccc2)ccc1NCc1ccccc1	i	i	?	i	i
O=C(Nc1ccc2c(c1)OCO2)C(=O)c1c[nH]c2ccccc12	?	i	i	6.5µM	?
Cc1cccc(NC(=O)/C(C#N)=C/c2ccc(Cl)cc2)n1	i	i	i	i	i
Cc1cc2nccc(-c3ccc(OCCCF)cc3)n2n1	i	i	i	i	i
COc1cc(-c2nnn(CC(=O)Nc3ccc(OC(F)(F)F)cc3)n2)cc(OC)c1OC	nt	nt	i	i	nt
COc1ccc(CCNC(=O)/C=C/c2ccco2)cc1	i	i	?	i	i
Cc1ccc(C(C)C)c(OCC(=O)Nc2ccc(S(=O)(=O)Nc3onc(C)c3C)cc2)c1	nt	nt	i	i	nt
C=CCOC(=O)C1=C[C@H](c2ccc3c(c2)OCO3)C[C@H](OCCCCO)O1	i	i	i	i	i
CC1=Nc2cc(C(=O)NCCCOC(C)C)ccc2Sc2ccc(C)cc21	1µM	i	4.1µM	2.9µM	0.73µM
Nn1c(SCC(=O)Nc2ccccc2F)nnc1C1CCCCC1	i	i	i	i	i
CCOC(CN=c1nc(N(C)C)ss1)OCC	?	-101	?	i	i
O=C(CCn1c(=O)sc2ccccc21)NC1CCCCC1	i	i	i	i	i
COC(=O)COc1cccc2c(=O)n(CC(=O)NCc3ccc(F)cc3)ccc12	3.7µM	i	?	1.5µM	?
Cc1cccc(-c2cc(C(=O)Nc3sc(C)c(C)c3C(N)=O)c3ccccc3n2)c1	i	i	?	i	i
NS(=O)(=O)c1ccc(N/N=C/c2cn(-c3ccccc3)nc2-c2cccs2)cc1	21µM	-61	?	?	23µM
Cc1ccc(-n2c(C)nc3c(cnn3-c3ccccc3)c2=O)cc1	nt	nt	16.4µM	?	nt
O=c1nc(Nc2ccc([N+](=O)[O-])cc2)[nH]c(=O)[nH]1	i	i	i	i	i
S=c1[nH]c2ccccc2n1CCc1ccncc1	i	-61	?	i	i
CCOC(=O)C1=C(COC(=O)c2ccc(Cl)c(S(=O)(=O)N3CCOCC3)c2)NC(=O)NC1C (stereo unspecified)	i	i	?	?	i
CCOC(=O)N1CCN(C(=O)c2ccc(Oc3ccc([N+](=O)[O-])cc3)cc2)CC1	i	i	7.3µM	i	i
CCOC(=O)CCCCC(=O)c1[nH]c(=O)[nH]c1CSc1nc(-c2ccccc2)c(C#N)c(=O)[nH]1	i	-65.6	i	i	i
COc1cc2cc(C(c3nnnn3C3CCCCC3)N(C)C3CCCCC3)c(=O)[nH]c2cc1OC (stereo unspecified)	?	?	23µM	21µM	?
Cc1ccc(S(=O)(=O)C(CNC(=O)C(=O)NCCc2ccc(F)cc2)c2cccs2)cc1 (stereo unspecified)	nt	nt	i	i	nt
Cn1c(=O)cc(SCC(=O)Nc2cccc(C#N)c2)c2ccc(Cl)cc21	nt	nt	i	i	nt
CC(C)c1ccc(NC(=O)CN2C(=O)NC(Cc3c[nH]c4ccccc34)C2=O)cc1 (stereo unspecified)	?	-59	i	i	?
O=C(COC(=O)c1ccc([N+](=O)[O-])o1)Nc1ccc2c(c1)OCO2	i	i	i	i	i
O=C1Nc2cc(C(=O)NCCN3CCCCCC3)ccc2S/C1=C/c1ccccc1F	?	-102	?	i	?
